Measurements: PubChem BioAssay AID2490 (National Center for Advancing Translational Sciences (NCATS), 2010)
The source made the active and inactive calls. Calls follow the shape of the full dose curve.

target: Thyroid hormone receptor beta (Homo sapiens) (UniProt P10828); assay: Secondary Confirmation Assay for Inhibitors of the Interaction of Thyroid Hormone Receptor and Steroid Receptor Coregulator 2, Texas Red Fluoroprobe; conditions: TRb LBD / Texas Red SRC2 peptide fluorescence polarization
Text: NIH Molecular Libraries Probe Production Network [MLPCN] NIH Chemical Genomics Center [NCGC] MLPCN Grant: DK058080 Assay Provider: R. Kip Guy, St. Jude Children's Research Hospital NCGC Assay Overview: Thyroid receptor (TR) regulates many homeostatic processes including basal metabolism, cardiovascular function, body weight, and lipid trafficking. TR modulators are potential therapeutics for obesity and hyperlipidemias but current thyroid analogs have undesirable side effects, particularly cardiac stimulation. To identify inhibitors that specifically prevent the interaction of TR with the steroid receptor coregulator 2 (SRC2), a fluorescence polarization assay was screened (Arnold et al., 2006). This assay detects the interaction of the ligand-binding domain of human TRb with a Texas Red labeled SRC2 peptide, corresponding to a 20 amino acid region of the nuclear receptor interaction domain. Small molecule inhibitors that block the interaction of TR and SRC2 are detected by a decrease in fluorescence polarization.
NCGC Assay Protocol Summary: Twenty uL/well 0.6 uM TRb and 20 nM Texas Red labeled SRC2-2 in protein buffer (20mM Tris hydrochloride, pH 7.4, 100mM NaCl, 10% glycerol, 1mM EDTA, 0.01% NP-40, 1mM DTT, 1uM T3 and 4% DMSO) was dispensed into black solid 384-well plates (Costar 3710) using a Biomek FX (Beckman Coulter) liquid handling system. Following transfer of 260 nL compound (ranging from 7 nM to 130 uM), the plates were incubated 3 hr at ambient temperature. The plates were read by an Envision (Perkin Elmer) to detect fluorescence polarization of SRC2 Texas Red (555 nm excitation and 632 nm emission). Arnold, L. A.; Estebanez-Perpina, E.; Togashi, M.; Shelat, A.; Ocasio, C. A.; McReynolds, A. C.; Nguyen, P.; Baxter, J. D.; Fletterick, R. J.; Webb, P.; Guy, R. K. A high-throughput screening method to identify small molecule inhibitors of thyroid hormone receptor coactivator binding. Sci STKE 2006, p 13.

Thyroid hormone receptor beta (Homo sapiens), sequence (P10828 whole entry, looked up, the tested form may be a part): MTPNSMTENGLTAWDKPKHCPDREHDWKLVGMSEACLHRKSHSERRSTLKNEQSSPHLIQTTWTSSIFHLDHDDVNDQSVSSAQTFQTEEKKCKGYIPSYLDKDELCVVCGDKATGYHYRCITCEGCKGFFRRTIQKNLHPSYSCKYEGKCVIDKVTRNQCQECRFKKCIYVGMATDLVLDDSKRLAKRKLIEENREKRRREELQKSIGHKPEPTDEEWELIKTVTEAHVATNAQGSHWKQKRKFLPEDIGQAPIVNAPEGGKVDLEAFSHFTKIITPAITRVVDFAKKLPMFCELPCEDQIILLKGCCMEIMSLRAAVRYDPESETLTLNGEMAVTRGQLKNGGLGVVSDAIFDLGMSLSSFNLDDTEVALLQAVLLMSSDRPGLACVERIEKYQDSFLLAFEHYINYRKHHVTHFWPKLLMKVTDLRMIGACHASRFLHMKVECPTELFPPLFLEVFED

| Compound | outcome | Potency |
| --- | --- | --- |
| CC(=O)c1cccc(NC(=O)COC(=O)c2ccc(S(C)(=O)=O)c([N+](=O)[O-])c2)c1 | inactive |  |
| CCN1CCN(C(=O)COC(=O)c2ccc(S(C)(=O)=O)c([N+](=O)[O-])c2)C(C)C1 (stereo not given) | inactive |  |
| CS(=O)(=O)c1ccc(C(=O)OC(C(=O)NC2C3CC4CC(C3)CC2C4)c2ccccc2)cc1[N+](=O)[O-] (stereo not given) |  | 3.9 µM (active) |
| CS(=O)(=O)c1ccc(C(=O)OCC(=O)N2CCOCC2)cc1[N+](=O)[O-] | inactive |  |
| CS(=O)(=O)c1ccc(C(=O)OCC(=O)N2CCN(C3CCCCC3)CC2)cc1[N+](=O)[O-] |  | 16.1 µM (active) |
| Cc1cc(C(=O)OCC(=O)NC(=O)C2CCCCC2)ccc1[N+](=O)[O-] | inactive |  |
| CS(=O)(=O)c1ccc(C(=O)OCC(=O)N2CCc3ccccc32)cc1[N+](=O)[O-] |  | 51.8 µM (active) |
| CCCC1CCN(C(=O)COC(=O)c2ccc(S(C)(=O)=O)c([N+](=O)[O-])c2)CC1 |  | 3.3 µM (active) |
| COc1cccc(CNC(=O)COC(=O)c2ccc(S(C)(=O)=O)c([N+](=O)[O-])c2)c1 |  | 64.6 µM (active) |
| Cc1nc(-c2ccc(S(C)(=O)=O)c([N+](=O)[O-])c2)sc1C(=O)NC1C2CC3CC(C2)CC1C3 (stereo not given) |  | 4 µM (active) |
| CS(=O)(=O)c1ccc(C(=O)OCC(=O)NC(=O)C2CCCCC2)cc1[N+](=O)[O-] |  | 1.4 µM (active) |
| CC(=O)c1cccc(NC(=O)C(C)OC(=O)c2ccc(S(C)(=O)=O)c([N+](=O)[O-])c2)c1 (stereo not given) |  | 50.9 µM (active) |
| O=C(COC(=O)c1ccc(F)c([N+](=O)[O-])c1)NC1C2CC3CC(C2)CC1C3 (stereo not given) |  | 14.3 µM (active) |
| CS(=O)(=O)c1ccc(C(=O)OCC(=O)N2CCN(CCC3CCCCC3)CC2)cc1[N+](=O)[O-] |  | 7.6 µM (active) |
| CS(=O)(=O)c1ccc(C(=O)OCC(=O)N2CCCCC2)cc1[N+](=O)[O-] |  | 20.5 µM (active) |
| CCC(OC(=O)c1ccc(S(C)(=O)=O)c([N+](=O)[O-])c1)C(=O)NC1C2CC3CC(C2)CC1C3 (stereo not given) |  | 1.1 µM (active) |
| Cc1ccc(F)cc1NC(=O)COC(=O)c1ccc(S(C)(=O)=O)c([N+](=O)[O-])c1 | inactive |  |
| CCN(CC)C(=O)COC(=O)c1ccc(S(C)(=O)=O)c([N+](=O)[O-])c1 |  | 41.3 µM (active) |
| CCc1nc(-c2ccc(S(C)(=O)=O)c([N+](=O)[O-])c2)sc1C(=O)NC1C2CC3CC(C2)CC1C3 (stereo not given) |  | 3 µM (active) |
| CC(OC(=O)c1ccc(S(C)(=O)=O)c([N+](=O)[O-])c1)C(=O)NC12CC3CC(CC(C3)C1)C2 (stereo not given) |  | 2.1 µM (active) |

| Compound | outcome | Potency |
| --- | --- | --- |
| CC(C)CN1CCN(C(=O)COC(=O)c2ccc(S(C)(=O)=O)c([N+](=O)[O-])c2)CC1 |  | 42.4 µM (active) |
| CC(OC(=O)c1ccc(S(C)(=O)=O)c([N+](=O)[O-])c1)C(=O)NC1C2CC3CC(C2)CC1C3 (stereo not given) |  | 1.4 µM (active) |
| CC1CCN(C(=O)C(C)OC(=O)c2ccc(S(C)(=O)=O)c([N+](=O)[O-])c2)CC1 (stereo not given) |  | 6.4 µM (active) |
| C[S+](=O)([O-])c1ccc(C(=O)OCC(=O)N2CCNC(=O)C2)cc1[N+](=O)[O-] | inactive |  |
| O=C(COC(=O)c1cccc([N+](=O)[O-])c1Cl)NC1C2CC3CC(C2)CC1C3 (stereo not given) | inactive |  |
| O=C(COC(=O)c1ccc(C(F)(F)F)cc1)NC(=O)C1CCCCC1 | inactive |  |
| CC1CCN(C(=O)COC(=O)c2ccc(S(C)(=O)=O)c([N+](=O)[O-])c2)CC1 |  | 9.8 µM (active) |
| C[S+](=O)([O-])c1ccc(C(=O)OCC(=O)NC2C3CC4CC(C3)CC2C4)cc1 (stereo not given) | inactive |  |
| C[S+](=O)([O-])c1ccc(C(=O)OCC(=O)N2CCN([S+](C)(=O)[O-])CC2)cc1[N+](=O)[O-] | inactive |  |
| O=C(COC(=O)c1cccc([N+](=O)[O-])c1)NC1C2CC3CC(C2)CC1C3 (stereo not given) | inactive |  |
| CC1(C)C2CCC1(C)C(NC(=O)COC(=O)c1ccc(S(C)(=O)=O)c([N+](=O)[O-])c1)C2 (stereo not given) |  | 4.3 µM (active) |
| CCN1CCN(C(=O)COC(=O)c2ccc(S(C)(=O)=O)c([N+](=O)[O-])c2)CC1C (stereo not given) | inactive |  |
| CS(=O)(=O)c1ccc(-c2nc(C(=O)NC3C4CC5CC(C4)CC3C5)cs2)cc1[N+](=O)[O-] (stereo not given) |  | 10.1 µM (active) |
| C#CC1(NC(=O)COC(=O)c2ccc(S(C)(=O)=O)c([N+](=O)[O-])c2)CCCCC1 |  | 9.2 µM (active) |
| Cc1ccccc1NC(=O)COC(=O)c1ccc(S(C)(=O)=O)c([N+](=O)[O-])c1 | inactive |  |
| CS(=O)(=O)c1ccc(C(=O)OCC(=O)N2Cc3ccccc3C2)cc1[N+](=O)[O-] |  | 3 µM (active) |
| CS(=O)(=O)c1ncc(C(=O)OCC(=O)NC2C3CC4CC(C3)CC2C4)cn1 (stereo not given) |  | 3.2 µM (active) |
| CS(=O)(=O)c1ccc(C(=O)OCC(=O)N2CCCc3ccccc32)cc1[N+](=O)[O-] |  | 2.3 µM (active) |
| O=C(COC(=O)c1ccc(Cl)c([N+](=O)[O-])c1)NC1C2CC3CC(C2)CC1C3 (stereo not given) | inactive |  |
| CC(=O)Nc1cccc(C(=O)OCC(=O)NC(=O)C2CCCCC2)c1 | inactive |  |
